Activity calls are given as the source filed them.
How the values were obtained:
Albumin (Bos taurus) = Albumin (Bos taurus) (UniProt P02769); experiment: bovine serum albumin binders on microarray, profiling panel, artefact control for SMM control protein annotation, biochemical, small-molecule microarray, Alexa647 label, 635/667 nm fluorescence (AID 1118); settings: BSA-A647 binding, fluorescence 635 nm, higher = more signal;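 further: score merges 667 nm emission intensity and signal-to-noise per printed compound spot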
Albumin (Bos taurus), sequence (P02769 whole entry, looked up): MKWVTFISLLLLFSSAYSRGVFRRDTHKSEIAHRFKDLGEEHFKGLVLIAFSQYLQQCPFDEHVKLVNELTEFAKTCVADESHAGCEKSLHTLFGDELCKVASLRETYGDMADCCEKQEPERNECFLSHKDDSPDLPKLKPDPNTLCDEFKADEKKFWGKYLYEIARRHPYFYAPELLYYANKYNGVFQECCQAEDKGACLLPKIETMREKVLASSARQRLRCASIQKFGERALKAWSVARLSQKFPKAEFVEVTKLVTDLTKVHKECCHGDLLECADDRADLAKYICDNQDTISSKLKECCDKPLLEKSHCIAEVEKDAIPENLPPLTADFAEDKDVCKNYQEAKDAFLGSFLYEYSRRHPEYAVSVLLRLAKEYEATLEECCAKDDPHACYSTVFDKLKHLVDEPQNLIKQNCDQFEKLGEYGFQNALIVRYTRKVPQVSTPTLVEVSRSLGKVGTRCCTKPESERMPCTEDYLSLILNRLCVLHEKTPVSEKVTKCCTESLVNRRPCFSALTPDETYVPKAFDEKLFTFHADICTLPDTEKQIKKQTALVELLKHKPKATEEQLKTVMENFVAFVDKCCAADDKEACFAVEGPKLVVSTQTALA

[1] = small-molecule microarray binders of probe aXIP, primary screen, biochemical, NeuroSMM set, 635/667 nm fluorescence (AID 1119); settings: higher = more signal, called active from +8 up or from −8 down;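 further: probe is the protein aXip251-270 applied at 1 µg/mL to compound-printed slides; binding of probe to printed compounds measured as 667 nm fluorescence plus signal to noise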
[2] = small-molecule binders of probe aNOTCH3, primary screen, biochemical, small-molecule microarray, 635/667 nm fluorescence (AID 1120); settings: higher = more signal;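 further: probe is a biotin-tagged antibody raised against NOTCH3 rather than NOTCH3 protein; score merges spot fluorescence near 667 nm with spot signal to noise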
[3] = small-molecule binders of probe aNOTCH2, primary screen, biochemical, small-molecule microarray, 635/667 nm fluorescence (AID 1121); settings: higher = more signal;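 further: score merges feature fluorescence read at 667 nm with its signal to noise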
[4] = molecular target: Carbonic anhydrase 2 (Homo sapiens) (UniProt P00918); experiment: CAII small-molecule binders, profiling panel, biochemical, small-molecule microarray, Alexa647-labelled CAII (AID 1122); settings: CAII-A647 binding fluorescence, higher = more signal
[5] = COS7 lysate on small-molecule microarray, probe aHis, 635 nm (AID 1123); settings: COS7 cell lysate, fluorescence, higher = more signal;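 further: z-score combines 667nm fluorescence intensity with signal-to-noise per printed compound spot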
[6] = compound binding in COS7 lysate, probe aLAP1, primary screen, cell lysate, small-molecule microarray (AID 1124); settings: probe aLAP1, fluorescence, higher = more signal;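 further: lysate comes from COS7 cells expressing LAP1 and is applied at 0.3 µg/mL; score merges spot fluorescence near 667 nm with signal-to-noise over triplicate slides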
Sam68 (KHDRBS1) = experiment: Sam68 small-molecule binders, primary screen, biochemical, small-molecule microarray, 635 nm fluorescence (AID 1125); settings: small-molecule microarray binding, higher = more signal;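 further: score merges 667 nm channel intensity with signal to noise over triplicate slides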
[7] = system: Chordin-like protein 2 (CHRDL2); experiment: CHRDL2 small-molecule binders, primary screen, biochemical, small-molecule microarray, 635 nm fluorescence (AID 1126); settings: small-molecule microarray binding, fluorescence 635 nm; higher = more signal;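 further: printed compound slides probed with Chrdl2 protein at 4 µg/mL for 1 h at 4 C; score merges 667 nm emission intensity with signal to noise over three replicate slides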
[8] = molecular target: Concanavalin-A (Canavalia ensiformis) (UniProt P02866); experiment: ConA small-molecule binders, primary screen, artefact control for SMM control protein annotation, biochemical, small-molecule microarray, Alexa647 label, 635 nm (AID 1127); settings: ConA-A647 binding fluorescence, higher = more signal;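 further: z combines 667 nm emission intensity with signal-to-noise across three replicate slides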
Concanavalin-A (Canavalia ensiformis), sequence (P02866 whole entry, looked up): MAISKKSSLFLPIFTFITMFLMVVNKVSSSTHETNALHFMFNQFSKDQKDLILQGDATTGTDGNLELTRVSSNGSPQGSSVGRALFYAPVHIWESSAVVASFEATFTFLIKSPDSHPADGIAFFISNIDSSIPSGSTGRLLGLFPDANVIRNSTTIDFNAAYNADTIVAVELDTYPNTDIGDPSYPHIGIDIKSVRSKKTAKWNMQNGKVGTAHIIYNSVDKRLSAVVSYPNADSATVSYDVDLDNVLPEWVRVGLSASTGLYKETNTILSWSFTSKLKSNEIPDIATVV

[9] = anti-His antibody binders, primary screen, artefact control for SMM control protein annotation, biochemical, small-molecule microarray, 635 nm fluorescence (AID 1128); settings: anti-His Alexa647 antibody binding, higher = more signal;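 further: score merges feature fluorescence with signal-to-noise for each printed compound spot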
[10] = system: Human papillomavirus type 1a E7 protein (residues 1-88); experiment: HPV1a E7 small-molecule binders, primary screen, biochemical, small-molecule microarray, residues 1-88, 635 nm (AID 1129); settings: small-molecule microarray binding, fluorescence 635 nm; higher = more signal
[11] = molecular target: Focal adhesion kinase 1 (Homo sapiens) (UniProt Q05397); experiment: small-molecule microarray binders of FAK, primary screen, biochemical, 635/667 nm fluorescence, BSA, DTT (AID 1130); settings: PTK2 binding, 635 nm fluorescence, higher = more signal;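 further: composite of spot emission at 667 nm and signal to noise over triplicate slides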
Focal adhesion kinase 1 (Homo sapiens), sequence (Q05397 whole entry, looked up): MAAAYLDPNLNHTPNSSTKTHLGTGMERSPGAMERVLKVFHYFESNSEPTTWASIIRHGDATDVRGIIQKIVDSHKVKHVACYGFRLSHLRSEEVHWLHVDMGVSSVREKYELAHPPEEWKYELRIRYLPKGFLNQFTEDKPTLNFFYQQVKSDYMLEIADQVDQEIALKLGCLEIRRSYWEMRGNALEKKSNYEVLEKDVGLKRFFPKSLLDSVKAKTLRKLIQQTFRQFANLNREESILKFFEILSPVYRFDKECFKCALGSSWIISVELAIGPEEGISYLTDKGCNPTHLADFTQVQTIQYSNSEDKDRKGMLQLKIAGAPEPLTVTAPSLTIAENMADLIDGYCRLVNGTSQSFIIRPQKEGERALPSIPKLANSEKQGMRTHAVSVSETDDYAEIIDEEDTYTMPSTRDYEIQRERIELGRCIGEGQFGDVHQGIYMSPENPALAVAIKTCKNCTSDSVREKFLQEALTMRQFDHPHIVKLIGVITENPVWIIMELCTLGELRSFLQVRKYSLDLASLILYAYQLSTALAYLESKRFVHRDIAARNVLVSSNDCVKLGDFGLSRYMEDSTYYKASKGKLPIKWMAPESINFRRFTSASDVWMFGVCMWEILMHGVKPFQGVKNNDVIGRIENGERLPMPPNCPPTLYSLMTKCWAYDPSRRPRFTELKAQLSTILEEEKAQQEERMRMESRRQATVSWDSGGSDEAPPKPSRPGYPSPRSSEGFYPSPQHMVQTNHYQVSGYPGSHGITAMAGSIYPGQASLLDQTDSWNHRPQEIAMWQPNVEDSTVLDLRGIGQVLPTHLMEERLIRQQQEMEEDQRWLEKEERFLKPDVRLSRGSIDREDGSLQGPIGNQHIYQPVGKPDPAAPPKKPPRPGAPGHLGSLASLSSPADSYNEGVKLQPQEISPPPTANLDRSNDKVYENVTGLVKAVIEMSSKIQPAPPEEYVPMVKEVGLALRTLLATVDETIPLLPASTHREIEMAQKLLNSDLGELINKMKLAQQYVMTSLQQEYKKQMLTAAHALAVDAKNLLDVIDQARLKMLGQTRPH

[12] = system: Fibrinogen (Alexa647-labelled); experiment: fibrinogen binders on compound microarrays, profiling panel, artefact control for SMM control-protein annotation, biochemical, small-molecule microarray, 635/667 nm fluorescence (AID 1131); settings: fibrinogen-A647 binding fluorescence, higher = more signal;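 further: z-score merges 667 nm fluorescence with per-spot signal-to-noise over triplicate slides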
[13] = molecular target: Follistatin (Homo sapiens) (UniProt P19883); experiment: follistatin binders on small-molecule microarrays, primary screen, biochemical, small-molecule microarray, 635/667 nm fluorescence (AID 1132); settings: FST binding, 635 nm fluorescence, higher = more signal
Follistatin (Homo sapiens), sequence (P19883 whole entry, looked up): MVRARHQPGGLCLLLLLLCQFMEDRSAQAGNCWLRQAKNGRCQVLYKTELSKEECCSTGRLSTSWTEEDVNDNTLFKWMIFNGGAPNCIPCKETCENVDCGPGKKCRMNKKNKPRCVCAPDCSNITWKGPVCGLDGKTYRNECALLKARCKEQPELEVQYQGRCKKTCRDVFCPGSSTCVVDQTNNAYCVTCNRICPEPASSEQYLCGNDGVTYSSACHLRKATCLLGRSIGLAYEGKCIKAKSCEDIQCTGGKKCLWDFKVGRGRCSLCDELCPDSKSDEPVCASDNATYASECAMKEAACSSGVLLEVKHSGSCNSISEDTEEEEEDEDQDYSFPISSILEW

[14] = molecular target: Fibroblast growth factor 2 (Homo sapiens) (UniProt P09038); experiment: FGF2 binders on small-molecule microarrays, primary screen, biochemical, small-molecule microarray, 635/667 nm fluorescence (AID 1133); settings: small-molecule microarray binding, FGF2, fluorescence 635/667; higher = more signal
Fibroblast growth factor 2 (Homo sapiens), sequence (P09038 whole entry, looked up): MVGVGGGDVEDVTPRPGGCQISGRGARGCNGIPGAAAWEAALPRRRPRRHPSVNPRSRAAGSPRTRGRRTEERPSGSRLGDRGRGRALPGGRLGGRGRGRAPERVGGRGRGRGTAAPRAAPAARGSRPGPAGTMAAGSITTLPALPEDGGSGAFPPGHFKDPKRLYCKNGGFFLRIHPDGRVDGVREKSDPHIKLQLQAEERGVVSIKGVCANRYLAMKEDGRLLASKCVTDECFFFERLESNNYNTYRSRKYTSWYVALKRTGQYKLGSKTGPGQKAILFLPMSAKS

[15] = mitochondrial membrane potential change in A549 cells, profiling panel, cell-based, JC-1 fluorescence, basal, 24 h, 100 nL (AID 1138); settings: higher = more signal;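 further: A549 lung adenocarcinoma cells under basal conditions with no added stimulus; test concentration not given here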
Lefty1 = Lefty1 binders on small-molecule microarrays, primary screen, biochemical, small-molecule microarray, 635/667 nm fluorescence (AID 1139); settings: small-molecule microarray binding, fluorescence 635/667; higher = more signal
[16] = system: wheat germ agglutinin (Triticum aestivum), Alexa647-labelled; experiment: wheat germ agglutinin binders on compound microarrays, profiling panel, artefact control for SMM control-protein annotation, biochemical, small-molecule microarray, 635/667 nm fluorescence (AID 1140); settings: WGA-A647 binding, 635 nm fluorescence, higher = more signal;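 further: score merges 667 nm feature emission with signal to noise over triplicate slides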
[17] = molecular target: Luciferin 4-monooxygenase (Photinus pyralis) (UniProt P08659); experiment: firefly luciferase enzyme inhibitors, primary screen, biochemical, luminescence, purified enzyme, 2006 set (AID 1141); settings: SteadyGlo luminescence, 30 min, higher = more signal, called active from +8 up or from −8 down;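 further: cell-free assay with purified firefly luciferase at 100 ng per well in PBS; test concentration not given here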
Luciferin 4-monooxygenase (Photinus pyralis), sequence (P08659 whole entry, looked up): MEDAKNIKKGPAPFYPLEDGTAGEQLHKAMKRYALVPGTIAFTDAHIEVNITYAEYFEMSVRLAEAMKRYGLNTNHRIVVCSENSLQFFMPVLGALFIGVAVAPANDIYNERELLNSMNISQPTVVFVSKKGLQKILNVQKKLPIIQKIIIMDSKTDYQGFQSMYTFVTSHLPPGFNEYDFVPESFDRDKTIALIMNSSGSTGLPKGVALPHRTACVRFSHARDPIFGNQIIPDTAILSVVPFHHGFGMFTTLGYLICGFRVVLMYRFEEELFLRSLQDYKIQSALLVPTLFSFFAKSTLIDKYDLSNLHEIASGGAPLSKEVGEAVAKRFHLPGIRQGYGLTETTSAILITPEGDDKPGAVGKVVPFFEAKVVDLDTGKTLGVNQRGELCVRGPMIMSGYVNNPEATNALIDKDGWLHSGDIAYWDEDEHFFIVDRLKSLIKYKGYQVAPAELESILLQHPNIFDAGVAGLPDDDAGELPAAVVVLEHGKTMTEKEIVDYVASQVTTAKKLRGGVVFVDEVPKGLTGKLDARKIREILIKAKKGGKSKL

| Compound | composite z-score (Albumin (Bos taurus)) | composite Z-score [1] | composite z-score [2] | composite z-score [3] | composite z-score [4] | composite z-score [5] | composite z-score [6] | composite z-score (Sam68 (KHDRBS1)) | composite z-score [7] | composite z-score [8] | composite z-score [9] | composite z-score [10] | composite z-score [11] | composite z-score [12] | composite z-score [13] | composite z-score [14] | z-score [15] | composite z-score (Lefty1) | composite z-score [16] | z-score [17] |
| --- | --- | --- | --- | --- | --- | --- | --- | --- | --- | --- | --- | --- | --- | --- | --- | --- | --- | --- | --- | --- |
| C=C(C)C(=O)OCC1CN2[C@@H](CC[C@@H](C)[C@@H]2c2ccc(Br)cc2)C(=O)O1 (stereo not given in full) | 0.188 | -0.168 (inactive) | 0.0539 | -0.11 | -0.062 | 0.0971 | -0.126 | 0.671 | 0.691 | 0.59 | 0.0797 | 0.281 | 1.64 | 0.794 | 0.196 | 0.192 | 0.717 | 0.452 | 0.0513 | -0.0906 (inactive) |
| COc1ccc(COC(=O)NN=C2C[C@@H](O)[C@@H](O)[C@@H]3[C@@H]4C(=O)N(C5CCCCC5)C(=O)[C@@H]4CC[C@H]23)cc1 | 0.213 | 1.22 (inactive) | -0.365 | -0.28 | 0.262 | -0.0294 | -0.222 | -0.331 | -0.275 | -1.14 | -0.823 | -0.552 | -0.497 | -0.439 | -1.72 | -1.04 | 0.195 | -1.42 | 0.778 | -0.224 (inactive) |
| C[C@H]1Cc2c(COc3ccccc3)nc3c(c2CO1)CN(CCOc1ccccc1)CC3 | -0.16 | -0.711 (inactive) | 0.0282 | -0.0746 | 0.635 | 1.14 | 0.282 | 1.32 | 0.522 | 1.08 | 1.07 | 0.804 | 0.673 | 0.702 | 1.18 | 0.537 | 4.09 | 1.13 | 0.346 | -1.19 (inactive) |
| CC(C)=CCCC(C)=CCON=C1C[C@@H](O)[C@@H](O)[C@@H]2[C@@H]3C(=O)N(C(C)(C)C)C(=O)[C@@H]3CC[C@@H]12 | 0.0038 | -0.204 (inactive) | -0.127 | -0.0859 | -0.0211 | -0.13 | -0.0115 | 0.383 | 0.129 | 0.411 | 0.696 | 0.494 | 0.057 | -0.0293 | 0.307 | 0.247 | -0.872 | 0.351 | 0.269 | 0.421 (inactive) |
| O=c1n(Cc2cc3c(cc2Cl)OCO3)c(=O)n2n1CC[C@@H]1C(=NOCc3ccccc3)[C@H]3O[C@H]3[C@@H](O)[C@@H]12 | 0.0524 | 0.0993 (inactive) | 0.106 | -0.0495 | 0.177 | 0.155 | 0.708 | 0.529 | 0.6 | 0.223 | 0.559 | 0.459 | -0.0758 | 0.623 | 0.444 | 0.784 | 0.679 | 0.716 | 0.125 | -1.8 (inactive) |
